In publication PMC5540273 (PLoS ONE, 2017):

Tests used:
Details in all cases: concentration: 1 μM, replicates: in singlicate; n = 1
CSNK1G1 = system: CSNK1G1
CSNK1G2 = system: CSNK1G2
CSNK1G3 = system: CSNK1G3
CSNK2A1 = system: CSNK2A1
CSNK2A2 = system: CSNK2A2
CTK = system: T1, CTK
T1 construct: gene MATK

DAPK1 = system: DAPK1
DAPK2 = system: DAPK2
DAPK3 = system: DAPK3
DCAMKL1 = system: T2, DCAMKL1
T2 construct: gene DCLK1

DCAMKL2 = system: T3, DCAMKL2
T3 construct: gene DCLK2

DCAMKL3 = system: T4, DCAMKL3
T4 construct: gene DCLK3

DDR1 = system: DDR1
DDR2 = system: DDR2
DLK = system: T5, DLK
T5 construct: gene MAP3K12

DMPK2 = system: T6, DMPK2
T6 construct: gene CDC42BPG

DMPK = system: DMPK
DRAK1 = system: T7, DRAK1
T7 construct: gene STK17A

DRAK2 = system: T8, DRAK2
T8 construct: gene STK17B

DYRK1A = system: DYRK1A
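Note: KINOMEscan kinase panel screen.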

SMILES	%Inh (CSNK1G1) [%]	%Inh (CSNK1G2) [%]	%Inh (CSNK1G3) [%]	%Inh (CSNK2A1) [%]	%Inh (CSNK2A2) [%]	%Inh (CTK) [%]	%Inh (DAPK1) [%]	%Inh (DAPK2) [%]	%Inh (DAPK3) [%]	%Inh (DCAMKL1) [%]	%Inh (DCAMKL2) [%]	%Inh (DCAMKL3) [%]	%Inh (DDR1) [%]	%Inh (DDR2) [%]	%Inh (DLK) [%]	%Inh (DMPK2) [%]	%Inh (DMPK) [%]	%Inh (DRAK1) [%]	%Inh (DRAK2) [%]	%Inh (DYRK1A) [%]
Cl.Cl.NCC(NCc1ccc(-c2ccnc3[nH]ccc23)s1)c1ccccc1 (centres unmarked) [GSK1321565]	0	0	33	39	37	0	67	32	71	21	0	0	0	34	0	25	81	75	6	38
COc1cccc(NC(=O)NC2CCN(c3ccnc(Nc4cc(OC)c(OC)c(OC)c4)n3)C2)c1 (centres unmarked) [GSK1379763]	0	0	14	12	7	0	5	0	17	0	0	0	22	24	46	27	0	0	0	0
c1ccc(-c2cnc3nccnn23)cc1 [AH20685]	0	5	0	0	0	0	0	0	0	0	27	0	0	24	20	0	0	0	0	42
FC(F)(F)c1ccc(/C=C/c2cncnc2Nc2ccc3[nH]c(Cc4ccccc4)nc3c2)cc1 [GW709199]	2	0	4	0	0	0	0	0	11	9	7	21	0	36	0	0	0	0	7	0
Cc1ccc(C(=O)N2CC[C@@H](O)C2)cc1-n1c(C)cc(OCc2ccc(F)cc2F)c(Br)c1=O	0	0	0	0	0	0	3	0	7	40	0	0	99	94.6	0	0	0	0	0	0
CC(=O)N1CCN(c2ccc(Nc3nccc(-c4sc(C(C)C)nc4-c4cccc(NS(=O)(=O)c5cccc(Cl)c5)c4)n3)cn2)CC1 [GSK1660437]	0	0	10	13	0	27	14	0	6	9	19	52	98.2	40	23	0	0	0	0	0
COc1ccc(CNC(=O)NC2CCN(c3ccnc(Nc4ccc(F)cc4)n3)CC2)cc1 [GSK1379788]	0	0	19	0	0	0	0	0	0	0	0	5	0	32	34	0	0	0	0	0
Clc1ccc(-c2nn3ncccc3c2-c2ccnc(Nc3ccc4c(c3)OCCO4)n2)cc1 [GW829116]	0	42	23	0	8	36	0	0	0	7	0	0	98.5	95.9	0	92.9	0	0	0	0
Nc1ncc(-c2ccc3nccc(-c4ccncc4)c3c2)cc1S(=O)(=O)N1CCOCC1 [GSK1627798]	0	0	8	5	1	0	0	2	9	0	22	0	0	0	32	0	0	0	0	28
Cc1cccc(Nc2nc(N[C@H]3CCNC3)ncc2C(N)=O)c1.Cl [GSK2197149]	14	11	15	52	0	13	69	51	22	16	30	0	0	0	35	4	0	53	22	24
CCCCc1nn2ncccc2c1-c1ccnc(Nc2ccc(N3CCN(C)CC3)cc2)n1 [GW684941]	0	0	0	0	7	13	0	0	17	17	25	2	100	96.2	47	50	0	5	0	17
COc1cc(Nc2nccc(N3CCC(NC(=O)Nc4cccc(C(C)=O)c4)C3)n2)cc(OC)c1OC (centres unmarked) [GSK1379753]	12	0	21	13	16	0	5	0	13	20	0	0	6	8	42	25	0	0	10	14
COc1cc(Nc2ncc3c(C)nc(-c4cc5ccccc5[nH]4)n3n2)cc(OC)c1OC [GW869516]	21	0	29	96.4	99.7	0	0	0	11	17	0	0	52	52	22	0	0	30	10	85
O=C(Nc1n[nH]c2nc(-c3ccc(O)cc3)ccc12)C1CC1 [SB-710363]	0	0	9	64	87	30	76	0	32	0	0	76	0	27	0	0	0	93.4	26	62
O=C(Nc1n[nH]c2cc(-c3ccoc3)ccc12)C1CC1 [SB-738481]	0	0	12	35	66	25	6	0	0	2	0	0	0	5	0	24	0	24	0	61
Cn1cc(-c2ccc3c(c2)CCN3C(=O)Cc2cccc(F)c2)c2c(N)ncnc21 [GSK2603358]	28	0	38	0	0	0	0	0	12	14	0	32	69	30	22	50	0	0	0	15
Cl.Cl.NCC(NC(=O)c1cc(-c2ccccc2)c(-c2ccnc3[nH]ccc23)s1)c1ccccc1 (centres unmarked) [GSK1321561]	14	89	81	5	38	0	0	3	12	0	0	10	99.7	76	35	94.7	82	41	0	13

SMILES	%Inh (CSNK1G1) [%]	%Inh (CSNK1G2) [%]	%Inh (CSNK1G3) [%]	%Inh (CSNK2A1) [%]	%Inh (CSNK2A2) [%]	%Inh (CTK) [%]	%Inh (DAPK1) [%]	%Inh (DAPK2) [%]	%Inh (DAPK3) [%]	%Inh (DCAMKL1) [%]	%Inh (DCAMKL2) [%]	%Inh (DCAMKL3) [%]	%Inh (DDR1) [%]	%Inh (DDR2) [%]	%Inh (DLK) [%]	%Inh (DMPK2) [%]	%Inh (DMPK) [%]	%Inh (DRAK1) [%]	%Inh (DRAK2) [%]	%Inh (DYRK1A) [%]
COc1cc(Nc2nccc(-c3c(-c4cccc(NC(=O)c5c(F)cccc5F)c4)nn4ccccc34)n2)cc(OC)c1OC [GSK323521]	20	31	25	2	6	0	0	22	19	9	11	11	90.3	61	3	49	9	0	0	13
O=C(NC1CCN(c2ccnc(Nc3ccc(F)cc3)n2)C1)c1cc2ccccc2s1 (centres unmarked) [GSK1379716]	20	0	24	0	12	0	19	15	5	18	9	7	0	32	32	0	0	7	0	7
O=C(Nc1cccc(-c2nn3ccccc3c2-c2ccnc(Nc3cccc(C(F)(F)F)c3)n2)c1)c1c(F)cccc1F [GSK292658]	0	0	8	7	2	14	0	0	0	49	0	0	99.3	50	2	49	0	0	0	9
CN(C)S(=O)(=O)c1cc(-c2ccc3nccc(-c4cccc(S(N)(=O)=O)c4)c3c2)cnc1N [GSK1669921]	22	0	33	11	4	12	0	8	3	28	6	0	100	5	0	0	10	0	0	37
CCn1c(-c2nonc2N)nc2c(C#CC(C)(C)O)nc(OC[C@H](N)c3ccccc3)cc21 [GSK943949]	0	0	17	0	30	11	0	3	18	12	0	19	4	12	0	0	0	13	19	4
Nc1n[nH]c2cnc(-c3ccccc3)cc12 [SB-642124]	4	0	3	21	27	0	24	0	27	13	0	10	2	18	19	0	31	44	0	91.4
CN1CCN(CCCNc2nccc(-c3c(-c4ccc(F)cc4)nn4cc(C(F)(F)F)ccc34)n2)CC1 [GW621581]	0	0	16	0	0	0	0	0	100	0	0	25	100	81	16	0	0	33	0	5
Cc1ccc(C(=O)Nc2ccc(Nc3ccnc4cc(-c5nccs5)ccc34)cc2O)cc1.Cl [GW494702]	0	0	4	0	100	8	0	0	10	0	0	0	22	46	69	0	0	5	0	3
Cc1ccc(S(=O)(=O)Nc2ccc(Nc3nccc(Nc4cccc5[nH]ncc45)n3)cc2)cc1 [GSK581271]	0	0	7	0	0	0	0	0	5	12	5	21	82	36	0	0	0	61	7	16
COc1cccc(-c2ccc3c(NC(=O)C4CC4)n[nH]c3n2)c1 [SB-710903]	0	0	10	0	79	0	0	0	13	21	0	6	0	52	72	0	0	2	4	52
Fc1ccc(-c2ncn(C3CCNCC3)c2-c2ccnc(Oc3ccc(-c4ccccc4)cc3)n2)cc1 [SB-245391]	30	78	49	0	7	37	14	5	22	10	3	18	2	10	7	86	5	0	15	0
Cn1cc(-c2[nH]c3cc(NC(=O)[C@H](N)C4CCCCC4)cc4c3c2C=NNC4=O)cn1	0	0	2	68	77	0	99.8	98.7	99.7	46	24	99.4	0	39	94.8	0	82	99.6	99.9	79
CN1CCN(Cc2cccc(-c3ccc4c(Nc5ccc(Oc6ccccc6)cc5)ccnc4c3)c2)CC1 [GW578342]	18	1	2	0	0	0	100	6	25	13	1	59	9	33	41	0	0	10	0	1
Cn1cc(-c2ccc3c(c2)CCN3C(=O)Cc2cccc(Cl)c2)c2c(N)ncnc21 [GSK2606590]	31	0	29	8	30	0	1	5	0	12	19	0	99.5	57	51	53	0	0	0	11
Cc1ccc(F)c(C(=O)Nc2cccc(-c3nn4ccccc4c3-c3ccnc(Nc4cccc(F)c4)n3)c2)c1F [GSK361061]	10	12	27	20	10	27	0	10	14	0	13	70	100	87	7	85	13	0	0	11
Cc1ccc(C)c(NC(=O)NC2CCN(c3ccnc(Nc4ccc(F)cc4)n3)C2)c1 (centres unmarked) [GSK1379720]	0	15	12	0	0	0	0	0	0	6	0	3	0	25	0	0	0	10	0	10
CC(C)(C)c1ccc2nccc(Nc3cccc(O)c3)c2c1 [GW856795]	36	0	0	0	0	0	16	0	0	14	0	0	62	47	16	0	3	5	1	0
